Screening results (PubChem)
A selection: hits, their analogues and other compounds. The true share with any hit is near 3.9%.
NSD2 inh – NSD2 (human) methyltransferase inhibition; inhibition, % at 12.5 µM; NSD2 peptide methylation, AlphaScreen, 120 min; AID 743445; actives 0.54% (n = 310,000); O96028; in the data active = inhibition above about 50%
Mot1-301 SUMO – SUMOylation pathway inhibition by Mot1-301 growth rescue | S. cerevisiae Mot1-301 growth rescue, ATP luminescence, 38.5C; percent above DMSO median, 100 means doubled | growth rescue, % at 18.8 µM | actives 1% (n = 320,000) | AID 2716;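 active = every valid replicate shows activation above 250% relative to neutral control wells; inactive = the rest, any valid replicate at or below 250%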;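 note: OY570 slx delta 5 strain wells were the positive control but not used for scaling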
CASP6 VEID inh – inhibitors of human caspase-6. P55212. purified caspase-6, Z-VEID-R110 cleavage fluorescence. inhibition, % at 12.5 µM. actives 0.53% (n = 350,000);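 active = mean inhibition across replicates at least about 35%, with every replicate also reaching that limit, limit read from the data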;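 note: 0% = median of neutral control wells and 100% = no fluorescence left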
Target sequence (P55212 24-179 limits assumed): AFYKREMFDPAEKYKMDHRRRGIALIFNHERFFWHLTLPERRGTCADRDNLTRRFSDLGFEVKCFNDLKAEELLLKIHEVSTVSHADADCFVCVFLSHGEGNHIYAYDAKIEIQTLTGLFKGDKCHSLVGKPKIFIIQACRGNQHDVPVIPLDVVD
Target sequence (P55212 194-293 limits assumed): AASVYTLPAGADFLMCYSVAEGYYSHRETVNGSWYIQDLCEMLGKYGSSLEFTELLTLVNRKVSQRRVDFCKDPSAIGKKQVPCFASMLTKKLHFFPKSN
ALR H2O2 inh – inhibitors of human sulfhydryl oxidase ALR | P55789 | purified ALR, DTT oxidation, H2O2 HRP-luminol luminescence | inhibition, % (test concentration not listed) | actives 3.8% (n = 290,000) | AID 485317;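 active = mean replicate inhibition above about 79%, with every replicate also reaching it, limit read from the data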
Target sequence (P55789 whole entry, looked up): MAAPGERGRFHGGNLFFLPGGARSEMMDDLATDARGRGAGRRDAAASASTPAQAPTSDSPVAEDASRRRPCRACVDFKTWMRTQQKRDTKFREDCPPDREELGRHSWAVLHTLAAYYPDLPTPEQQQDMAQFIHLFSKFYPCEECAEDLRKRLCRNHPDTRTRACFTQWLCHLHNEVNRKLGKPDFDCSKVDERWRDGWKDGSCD
CDK5 p35 inh – inhibitors of human CDK5/p35 kinase; Q00535+Q15078; Recombinant CDK5/p35, ADP-Glo luminescence, 60 min; inhibition, % at 10 µM; actives 0.01% (n = 330,000); AID 488839;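 active = highest replicate inhibition of at least 50% and at least 75% of replicates reaching 50%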;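 note: plate controls were DMSO neutral control for no effect and GW8510 at 10 µM for full effect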
N-glyco inh – blocks N-linked glycosylation in D54 reporter cells; D54 ERlucT glycosylation luciferase reporter, 24 h; percent of 100 nM tunicamycin response; reporter increase, % at 12.5 µM; actives 0.23% (n = 360,000);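 active = mean luciferase reporter signal, scaled so untreated is 0 and the glycosylation-blocking control 100, at or above a set limit in every replicate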;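 note: luciferase carries N-glycosylation sites so blocking glycosylation raises the light; 0% = median of neutral control wells and 100% = median of 100 nM tunicamycin wells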
* = called active by the depositor; x = no result given.

SMILES	NSD2 inh	Mot1-301 SUMO	CASP6 VEID inh	ALR H2O2 inh	CDK5 p35 inh	N-glyco inh
COc1ccc(NC(C)=O)cc1NC(=O)CSc1nc2ncccc2[nH]1	-1	331*	x	-7	-1	2
CCNC(=O)C[C@@H]1CC[C@H]2[C@@H](COc3ccc(NC(=O)c4ccc(F)cc4)cc3C(=O)N2C)O1	x	x	-4	x	x	x
O=C(NCC[C@@H]1CC[C@H](NS(=O)(=O)c2ccc(Cl)cc2)[C@H](CO)O1)c1ccc2c(c1)OCO2	x	x	-6	x	x	x
CCC(=O)Nc1ccc2c(c1)OC[C@@H](C)N(C(=O)c1ccc(F)cc1)C[C@H](C)[C@@H](OC)CN(C)C2=O	x	x	0	x	x	x
O=C(c1ccc(Br)o1)N(c1ccc(Br)cc1)C1C=CS(=O)(=O)C1 (centres undefined)	-1	-15	x	0	-1	3
O=c1c2ccccc2c2ccccc2c(=O)n1CC1CCCO1 (centres undefined)	2	13	x	99*	0	1
COc1ccc(C2SCC(=O)N2c2ccc(C)cc2)cc1 (centres undefined)	2	-12	-3	32	-1	0
Cc1ccc(O)c(-c2cc3ccccc3[nH]2)c1	5	-10	x	99*	3	-2
Cc1noc(C)c1S(=O)(=O)Nc1ccc2c(c1)C(=O)N([C@H](C)CO)C[C@H](C)[C@H](CN(C)Cc1ccc3c(c1)OCO3)O2	x	x	1	x	x	x
Cc1oc2c(c1C(=O)O)C(=O)c1ccccc1C2=O	x	13	58*	x	-2	-3
Cc1cc(C)c(S(=O)(=O)Nc2ccc(O)c(Sc3ncn[nH]3)c2)c(C)c1	5	-4	15	99*	0	-3
O=C(NC(=S)N1CCN(c2ccc(F)cc2)CC1)c1cccs1	1	4	2	95*	-3	3
O=C1Nc2ccccc2N=C(c2ccccc2)c2ccccc21	3	-4	3	83*	x	-3
O=C(CS)Nc1ccc2ccccc2c1	-1	-5	-2	97*	1	2
Cc1ccc(O)c(-c2cc(C(=O)NCc3ccncc3)[nH]n2)c1	-2	-4	x	90*	1	1
COc1ccc(NC(=O)CSCc2cc(=O)n3ccsc3n2)cc1	0	-15	1	-3	1	-1
CCN1CCCc2cc(CN(CCN3CCOCC3)C(=S)Nc3ccc(OC)cc3)ccc21	x	10	-11	99*	0	-4
CCSc1nnc(NC(=O)c2cccc(S(=O)(=O)N(C)c3ccccc3)c2)s1	-6	10	x	94*	1	1
O=S(=O)(Nc1ccc2c(c1)OCO2)c1ccc(F)c(F)c1	-1	4	0	88*	0	0
CN(C)c1ccc(/C(=N\O)c2ccccc2)cc1	19	-8	x	94*	-2	-3
O=C(N/N=C/c1ccccc1[N+](=O)[O-])C(=O)N1CCCC1	-2	355*	0	-8	-3	0
COc1ccc(NC(=O)CSc2nc(O)cc(=O)n2C)cc1	2	4	x	99*	0	0
COc1ccc(Cc2nc3ccccc3n2CC(=O)N/N=C/c2ccc(O)cc2)cc1OC	-2	42	1	100*	1	1
O=C(NNc1cccc([N+](=O)[O-])c1)/C(=C\c1cccnc1)NC(=O)c1ccccc1	3	-21	1	99*	1	-1
COCCCNC(=O)C1CCN(S(=O)(=O)c2ccc3nc4c(c(C(=O)O)c3c2)CCCCC4)CC1	42	6	0	-6	2	1
SMILES	NSD2 inh	Mot1-301 SUMO	CASP6 VEID inh	ALR H2O2 inh	CDK5 p35 inh	N-glyco inh
Cc1cc(N/N=C/c2ccc(O)cc2O)c2ccccc2n1	15	-1	4	97*	-1	4
CCOC(=O)C1CCN(CC(O)COC(CC)c2ccccc2)CC1 (centres undefined)	1	308*	-3	0	-2	-1
CCCc1cc(=O)[nH]c(Nc2ccc(Cl)cc2)n1	-2	68	1	-6	-1	0
CCN(CC)c1ccc(NS(=O)(=O)c2ccc(OC)cc2)cc1	-1	21	2	99*	0	1
COc1ccccc1OCC(=O)N1CCCC(Nc2ccc(F)c(F)c2)C1 (centres undefined)	1	-25	-4	41	0	x
COC(=O)c1cc(OC)c(OC)cc1NC(=S)NC(=O)c1ccco1	-4	16	-1	-1	-2	40*
CN(C)C(=O)C[C@H]1C=C[C@@H](NC(=O)C2CC2)[C@@H](CO)O1	x	x	1	x	x	x
CCCNC(=O)N[C@@H]1CC[C@@H](CC(=O)NC2CCCCC2)O[C@@H]1CO	x	x	-3	x	x	x
CC(=O)N1CCN(c2nnc(-c3ccccc3)c3ccccc23)CC1	0	-2	1	1	0	-2
CC(C)c1c(C(=O)Nc2ccccc2)c(-c2ccccc2)c(-c2ccc(F)cc2)n1CC[C@@H](O)C[C@@H](O)CC(=O)O	x	x	-4	x	x	80*
Nc1cccc(Nc2ncnc3ccccc23)c1	2	0	1	99*	-3	-1
Cc1nc2cccc(C(=O)Oc3ccc([N+](=O)[O-])cc3)c2o1	-1	-16	9	97*	1	1
CC(=O)N[C@H]1CC[C@@H](CCNC(=O)C2CCCCC2)O[C@@H]1CO	x	x	6	x	x	x
C[C@@H]1CN([C@H](C)CO)C(=O)c2cccc(NC(=O)CCCCCC(=O)Nc3ccccc3N)c2O[C@H]1CN(C)Cc1ccc(C(F)(F)F)cc1	x	x	1	x	x	x
CC(NC(=O)C1CCN(S(=O)(=O)c2ccc3nc4c(c(C(=O)O)c3c2)CCCC4)CC1)c1ccccc1 (centres undefined)	-1	0	52*	-1	2	0
C#CCN1C(=O)S/C(=C/c2cc(C)n(CC)c2C)C1=O	-3	-7	x	x	1	-8
O=C(Nc1cccc(-c2cccc(F)c2)c1)C1CCN(CC2CCOC2)CC1 (centres undefined)	2	270*	-6	-2	0	-3
COCC#Cc1cnc2c(c1)C(=O)N([C@@H](C)CO)C[C@H](C)[C@@H](CN(C)C(=O)C1CCCCC1)O2	x	x	3	x	x	x
CCn1c(SCC(=O)OCc2ccccc2)nc2c1c(=O)n(C)c(=O)n2C	1	-1	x	99*	1	2
CO[C@H]1CN(C)C(=O)c2ccc(NC(=O)c3ccccc3)cc2OC[C@H](C)N(CC2CC2)C[C@@H]1C	x	x	-3	x	x	x
COc1ccc(-c2ccc(SCC(=O)Nc3cc(C)on3)nn2)cc1OC	0	-19	x	-3	-2	3
CC(C(=O)NC1C=CS(=O)(=O)C1)N1C(=O)/C(=C\c2ccccc2)SC1=S (centres undefined)	4	-16	x	99*	-3	-6
